Laboratory results taken from PubChem BioAssay (EPA / NIEHS).
Results filed as inconclusive are left out. The source made the active and inactive calls. Rule for the calls: active = hit-call score of the fitted dose curve at least 0.9, where 1 is the maximum; inconclusive = response in the unintended direction; inactive = score below 0.9.

Read-out: ABC Transporter (ABCB1), ABCB1 (gene 5243)
Assay: CLD_ABCB1_24hr: CellzDirect (CLD) Gene Expression Assay for ABC Transporter (ABCB1) at 24 hours (AID 2283684)
Protocol: CLD_24hr is a cell-based, multiplexed-readout assay that uses hepatocyte, a human liver primary cell, with measurements taken at 24 hours after chemical dosing in a 96-well plate.CLD_ABCB1_24hr is one of 16 assay component(s) measured or calculated from the CLD_24hr assay. It is designed to make measurements of mRNA induction, a form of inducible reporter, as detected with chemiluminescence signals by Quantitative Nuclease Protection Assay (qNPA) technology.Data from the assay component CLD_ABCB1_24hr was analyzed at the endpoint, CLD_ABCB1_24hr, in the positive analysis fitting direction relative to DMSO as the negative control and baseline of activity. Using a type of inducible reporter, gain-of-signal activity can be used to understand changes in the reporter gene as they relate to the gene ABCB1. Furthermore, this assay endpoint can be referred to as a primary readout. To generalize the intended target to other relatable targets, this assay endpoint is annotated to the transporter intended target family, where subfamily is ABC transporter.
Human hepatocyte cultures were treated daily for two consecutive days with fresh dosing solutions containing appropriate concentrations of the 320 ToxCast chemicals (chemical identities were blinded to CellzDirect and other ToxCast collaborators), vehicle control (0.2% DMSO), and positive control inducers as summarized in Table 1. Due to the large number of treatment groups and chemicals examined, the ToxCast chemicals were divided into two groups (spanning two independent cultures of hepatocytes from separate donor preparations (Hu778: ToxCast plates 1 and 2; Hu776: ToxCast plates 3 and 4). Each preparation of human hepatocyte cultures was treated with respective vehicle control, medium only control, set of six positive controls/reference chemicals for the five hepatic receptor pathways, and a subset of eight of the ToxCast chemicals (indoxacarb, pyrithiobac-sodium, norflurazon, cyhalofop-butyl, methomyl, thiram, acetochlor, and propiconazole). These replicate data, coupled with internal replicates designed within the blinded ToxCast chemical library, provided additional data to evaluate interindividual differences between hepatocyte preparations and their potential impact on chemical profiles.Cell morphology and integrity were evaluated using phase-contrast microscopy as an indicator of hepatocyte cell health (Tyson & Green, 1987). Cultures for each treatment group (i.e., media, vehicle [0.2% DMSO], positive control inducers [multiple concentrations], and the ToxCast chemicals [multiple concentrations]) were observed and cell morphology was assessed relative to vehicle control cultures at each harvest time point (0, 6, 24, or 48 h). […] Images were evaluated at the conclusion of the study to assess changes in cell integrity and account for the effects of chemical exposure on uncharacteristic changes in concentration-dependent gene expression profiles. The results from these determinations of apparent cytotoxicity were annotated (yes/no) alongside the corresponding qNPA data for reference.At the conclusion of each treatment period, hepatocyte cultures (96-well) were washed with 1 volume of HBSS, lysed by addition of 25 ul ArrayPlate lysis buffer (HTG, Tucson, AZ), and 70 ul/well of Denaturation Oil, denatured by incubation at 95C for 10 min, and frozen at approximately -70C until analysis by nuclease protection assay (qNPA) (Roberts et al., 2007). For qNPA analysis, cell lysates were thawed at 50C for approximately 30 min, qNPA probes were added, and samples were incubated at 95C for 10 min to begin the detection process by denaturing the target RNA, dissociating the duplexes and secondary structure hybridization. At the conclusion of the hybridization period, S1 nuclease reagent was added to each sample to digest all nonprotected nucleotides at 50C for 60-90 min. […]

SMILES	outcome
CCCCNC(=O)n1c(NC(=O)OC)nc2ccccc21	inactive
C=CCC1=C(C)[C@@H](OC(=O)[C@@H]2[C@@H](C=C(C)C)C2(C)C)CC1=O	inactive
Fc1ccc(Oc2ccnc3cc(Cl)cc(Cl)c23)cc1	inactive
CCOC(=O)CC(SP(=S)(OC)OC)C(=O)OCC (stereo not given)	inactive
CCc1nn(C)c(C(=O)NCc2ccc(C(C)(C)C)cc2)c1Cl	inactive
COC(=O)C(C)Oc1ccc(Oc2ccc(Cl)cc2Cl)cc1 (stereo not given)	inactive
CS/C(C)=N/OC(=O)N(C)SN(C)C(=O)O/N=C(\C)SC	inactive
COP(=S)(OC)Oc1nc(Cl)c(Cl)cc1Cl	inactive
CNC(=O)ON=CC(C)(C)SC	inactive
COP(N)(=O)SC (stereo not given)	inactive
CNC(=S)S	inactive
CCOC(=O)C(Cl)Cc1cc(-n2nc(C)n(C(F)F)c2=O)c(F)cc1Cl (stereo not given)	inactive
Cc1cc(Cl)ccc1OCC(=O)O	inactive
CCNc1nc(Cl)nc(NCC)n1	inactive
Cc1ccc(-c2c(Cl)nc(C#N)n2S(=O)(=O)N(C)C)cc1	inactive
CN(C)C(=S)SSC(=S)N(C)C	inactive
COC(=O)N(OC)c1ccccc1COc1ccn(-c2ccc(Cl)cc2)n1	inactive
COc1nc(C)nc(NC(=O)NS(=O)(=O)c2ccccc2CCC(F)(F)F)n1	inactive
COc1nc(C)nc(NC(=O)NS(=O)(=O)c2ccccc2Cl)n1	inactive
C=CCC1=C(C)C(OC(=O)C2C(C=C(C)C)C2(C)C)CC1=O (stereo not given)	inactive

SMILES	outcome
CCON=C(CC)C1=C(O)CC(c2c(C)cc(C)cc2C)CC1=O (stereo not given)	inactive
COc1nc(NC(C)C)nc(NC(C)C)n1	inactive
N#Cc1cc(Br)c(O)c(Br)c1	inactive
CCNc1nc(Cl)nc(NC(C)C)n1	inactive
CCCC1COC(Cn2cncn2)(c2ccc(Cl)cc2Cl)O1 (stereo not given)	inactive
CC(C)Oc1cc(-n2nc(C(C)(C)C)oc2=O)c(Cl)cc1Cl	inactive
CCCCC(CC)COC(=O)c1ccccc1C(=O)OCC(CC)CCCC (stereo not given)	inactive
CCCN(CCC)c1c([N+](=O)[O-])cc(S(N)(=O)=O)cc1[N+](=O)[O-]	inactive
COC(=O)C=C(C)OP(=O)(OC)OC	inactive
O=C(O)COc1nc(Cl)c(Cl)cc1Cl	inactive
N#CC(CCc1ccc(Cl)cc1)(Cn1cncn1)c1ccccc1 (stereo not given)	inactive
Cc1c(F)c(F)c(COC(=O)C2C(/C=C(\Cl)C(F)(F)F)C2(C)C)c(F)c1F (stereo not given)	inactive
N#Cc1nn(-c2c(Cl)cc(C(F)(F)F)cc2Cl)c(N)c1S(=O)C(F)(F)F (stereo not given)	inactive
CC1COC(Cn2cncn2)(c2ccc(Oc3ccc(Cl)cc3)cc2Cl)O1 (stereo not given)	inactive
CO/C=C(/C(=O)OC)c1ccccc1Oc1cc(Oc2ccccc2C#N)ncn1	inactive
OC(c1ccc(Cl)cc1)(c1cncnc1)c1ccccc1Cl (stereo not given)	inactive
CCCCOC(=O)c1ccccc1C(=O)OCCCC	inactive
CC(C)(C)c1ccc(CSc2cnn(C(C)(C)C)c(=O)c2Cl)cc1	inactive
CC(Oc1ccc(Cl)cc1Cl)C(=O)O (stereo not given)	inactive
C=CC1(C)OC(=O)N(c2cc(Cl)cc(Cl)c2)C1=O (stereo not given)	inactive
